This excerpt belongs to a sample that is enriched for hits.
TbPYK inhibitor: qHTS of Trypanosoma Brucei Inhibitors; AID 624173, 2012; TbPYK enzyme, Kinase-Glo Plus ATP luminescence, 45 min; pyruvate kinase (Trypanosoma brucei), Q57TT1; Potency, µM (highest dose often 76.8 µM), usual class: inhibitors; 410,000 tested, 0.12% active; also: nearly all actives have a fitted effect of over 50% in size
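Luminescent Kinase-Glo Plus end-point after 45 min room-temperature reaction of T. brucei pyruvate kinase started with 130 uM ADP (final). Buffer TEA 50 mM pH 7.2 with KCl, MgCl2, BSA, Tween-20; titration-based qHTS with fitted concentration-effect curves.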
Shiga toxin inh: A qHTS for Small Molecule Inhibitors of Shiga Toxin; inhibition, % at 38.7 µM; Vero cells, Shiga toxin protein synthesis inhibition reporter; 290,000 tested, 9.2% active; in the data active = inhibition mostly above about 28%, no sharp cut-off; inactive = mostly below about 43%
CHX counter: Cycloheximide Counterscreen for Small Molecule Inhibitors of Shiga Toxin; cell reporter, cycloheximide protein synthesis inhibition counterscreen; max response, %; 300,000 tested, 12% active; AID 2314, 2010; in the data active = max response mostly above about 13%, no sharp cut-off; inactive = mostly below about 14%; also: read at 38.3 µM for the half of the compounds with a filed dose
Sm TGR inh: qHTS Assay for the Inhibitors of Schistosoma Mansoni Peroxiredoxins; AID 485364, 2010; 360,000 tested, 3% active; Potency, µM (doses to about 114 µM), hits mostly inhibitors; purified TGR, DTNB reduction, TNB absorbance 405 nm; also: nearly all actives have a fitted effect of over 60% in size
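TGR 20 nM + NADPH 100 uM (dispensed conc.), cpd preinc 15 min RT; start with NADPH (500 uM addition) then DTNB (15 mM addition). Kinetic TNB absorbance, 405 nm filter. Four-parameter Hill fit across titration.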
LmPK inh: qHTS Assay for Inhibitors of Leishmania Mexicana Pyruvate Kinase (LmPK); purified LmPK, Kinase-Glo ATP luminescence, 1 h; Potency, µM (highest dose often 57.5 µM), actives largely listed as inhibitors; 290,000 tested, 0.37% active
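0.1 nM LmPK, 0.5 mM PEP, 0.1 mM ADP; 50 mM imidazole pH 7.2, 7 mM MgCl2, 50 mM KCl; 1 h RT. Kinase-Glo luminescence readout, normalized to no-enzyme (full inhibition) and uninhibited wells.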
FBPA Giardia inh: qHTS Assay for Inhibitors of Fructose-1,6-bisphosphate Aldolase from Giardia Lamblia | A8B2U2 | purified Giardia FBPA | Potency, µM (series often up to 59.6 µM), most hits filed as inhibitors | 290,000 tested, 0.71% active; also: nearly all actives have a fitted effect of over 55% in size
Target sequence (A8B2U2 whole entry, looked up): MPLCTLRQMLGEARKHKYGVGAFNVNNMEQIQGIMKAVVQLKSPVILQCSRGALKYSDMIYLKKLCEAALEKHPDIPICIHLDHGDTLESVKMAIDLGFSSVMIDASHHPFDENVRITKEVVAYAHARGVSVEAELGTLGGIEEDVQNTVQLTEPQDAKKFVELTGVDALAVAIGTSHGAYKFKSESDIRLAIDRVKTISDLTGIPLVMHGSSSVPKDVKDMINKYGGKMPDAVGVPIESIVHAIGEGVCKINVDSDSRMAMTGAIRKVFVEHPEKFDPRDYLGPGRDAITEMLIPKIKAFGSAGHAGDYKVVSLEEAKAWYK
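Giardia FBPA (40 nM reagent) was preincubated 10 min at RT with compound (up to 57.5 uM final), then substrate plus GAPDH/TPI/NAD/arsenate coupling system with diaphorase/resazurin was added; resorufin fluorescence (525/598 nm) was read after 20 min.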
Each line names hits and unclear results; the compound was inactive in the other large screens. Unless noted, calls follow the shape of the dose curve; as a rule, active = well fitted curve in the direction sought with a large enough effect; inconclusive = small, poorly fitted or top-dose-only effect, or another doubt; inactive = no such curve, though single readings can be large; an effect the other way counts as inactive or inconclusive.

CCOc1ccc(C(C(=O)NCC2CCCO2)N(C(=O)c2snc(C(N)=O)c2N)c2ccc3c(c2)OCCO3)cc1 (stereo unspecified)	none
O=C(OCc1ccco1)c1ccc(S(=O)(=O)N2CCCCC2)cc1	Sm TGR inh 7.08µM
CCOC(=O)CSc1snnc1C	none (no result: Shiga toxin inh, CHX counter, Sm TGR inh, LmPK inh, FBPA Giardia inh)
Cc1ccc(NC(=O)CSc2nnc(-c3cc4occc4n3C)n2-c2ccccc2C)c(Cl)c1	none (no result: Shiga toxin inh, CHX counter, LmPK inh, FBPA Giardia inh)
COc1ccccc1-c1nnc(SCc2ccccn2)n1C	none
CCC[C@H]1CN(c2ccc(Br)cc2)C(=O)[C@@H]1CC(=O)NC	none (no result: Shiga toxin inh, CHX counter, Sm TGR inh, LmPK inh, FBPA Giardia inh)
CCOC(=O)c1csc(COc2ccc(OC)cc2)n1	Shiga toxin inh 122.1, CHX counter 61.0
Cc1cccc(OCC(=O)Nc2ccc3c(c2)OCO3)c1C	CHX counter 55.1
CCC(CC)C(=O)Nc1cccc(/C(C)=N/NC(=O)c2ccccc2Cl)c1	CHX counter 16
CCOC(=O)C1(C)CCN1C(=O)c1ccc(OC)c(F)c1 (stereo unspecified)	none (no result: Shiga toxin inh, CHX counter, Sm TGR inh, LmPK inh, FBPA Giardia inh)
Cc1nnc(SCc2nc3ccccc3s2)n1N	Shiga toxin inh 76, CHX counter 44
CC/C(C)=N/Nc1nc(-c2cc3cccc(OC)c3oc2=O)cs1	Shiga toxin inh 52.9, CHX counter 47.2, LmPK inh inconclusive
O=C(CCNC(=O)c1ccc(Br)cc1)NCc1ccncc1	none (no result: Shiga toxin inh, CHX counter, LmPK inh, FBPA Giardia inh)
COc1ccccc1N1CCN(/N=C(\C)c2ccc(O)cc2)CC1	Shiga toxin inh 43, CHX counter 28
COc1ccc(/C=N/NC(=O)c2ccc(Br)cc2)c(OC)c1	CHX counter 23
COc1cccc(C(=O)Nc2ccc(NC(=O)C(C)(C)C)cn2)c1	Shiga toxin inh 41, CHX counter 12, LmPK inh inconclusive
CC(=O)c1ccc(OC(=O)N(C)c2ccccc2)cc1	Shiga toxin inh 66.3, CHX counter 35.9 (no result: Sm TGR inh)
O=C(Nc1cccnc1Cl)c1cc(-c2ccco2)on1	Shiga toxin inh 83, CHX counter 41
Cc1cccc2cc(CN(CC3CCCO3)C(c3nnnn3Cc3ccco3)C(C)C)c(=O)[nH]c12 (stereo unspecified)	Sm TGR inh 50µM
Cc1ccccc1CC(=O)NCC1CCCCC1	none
CCN(CC)c1ccc(CNc2nc3ccccc3n2CCN2CCCCC2)cc1	none
CN1CCN(c2cc3c(nn2)Oc2ccccc2N3C)CC1	none (no result: Shiga toxin inh, CHX counter, Sm TGR inh, LmPK inh, FBPA Giardia inh)
Cc1cccc(C)c1NC(=O)C(C)Sc1nnc(C)n1CC1CCCO1 (stereo unspecified)	none
c1ccc(-c2noc(-c3ccc4c(c3)OCO4)n2)cc1	Shiga toxin inh 109, CHX counter 64, LmPK inh 16µM (no result: Sm TGR inh)
CC(=O)N(C1=C(Cl)C(=O)c2ccccc2C1=O)C1CCCCC1	TbPYK inhibitor 0.89µM, Sm TGR inh 0.11µM, LmPK inh 2.8µM, FBPA Giardia inh 1.6µM
O=C(NCc1cccs1)C1CCC(=O)N(Cc2cccc(C(F)(F)F)c2)C1 (stereo unspecified)	CHX counter 39
O=C(O)CC1=C(Nc2ccccc2)C(=O)N(c2ccccc2)C1c1ccc(F)cc1 (stereo unspecified)	Shiga toxin inh 99.3, CHX counter 52.0, Sm TGR inh inconclusive
O=c1oc2ccccc2c(Nc2ccc(F)cc2)c1[N+](=O)[O-]	none
O=C(N/N=C/c1ccc2c(c1)OCO2)c1cccs1	Shiga toxin inh 68, CHX counter 56, LmPK inh inconclusive
Cc1ccc(C(=O)/C=C/c2ccc3c(c2)OCCO3)c(O)c1	Shiga toxin inh 86, CHX counter 40
O=C(c1ccco1)N1CCN(CC(O)COc2ccc(Br)cc2)CC1 (stereo unspecified)	Sm TGR inh 45µM
Nc1nc(-c2ccccc2)cs1	Shiga toxin inh 35, CHX counter 29
Cc1ccc(S(=O)(=O)NCC(=O)N(CC(=O)NCc2ccco2)Cc2ccc(F)cc2)cc1	none
Cc1ccccc1-c1cc(-c2ccccc2O)n[nH]1	TbPYK inhibitor inconclusive, Shiga toxin inh 74.9, CHX counter 30.5
O=C(N/N=C/c1ccncc1)c1ccccc1	Shiga toxin inh 55, CHX counter 21
CCn1c(O)c(/C=N/NC(=O)c2ccncc2)c(=O)[nH]c1=S	Sm TGR inh inconclusive
C=CC#CC1(O)CC(C)[N+](C)(C)CC1C (stereo unspecified)	Sm TGR inh 12.6µM
Cc1c(-c2nc(N)nc(Nc3ccc(F)cc3)n2)oc2ccccc12	Shiga toxin inh 84.2, CHX counter 21.7
COc1cccc(C(=O)Nc2ccccc2NC(=O)c2cccc(OC)c2)c1	none (no result: Shiga toxin inh)
COc1ccc(/C=C/C(=O)Nc2ccccc2C(=O)NCC(c2ccc(OC)cc2)N(C)C)cc1 (stereo unspecified)	Shiga toxin inh 39
CCC(=O)N1N=C(c2ccc(NS(C)(=O)=O)cc2)CC1c1ccc(N(C)C)cc1 (stereo unspecified)	Shiga toxin inh 72, CHX counter 30
O=C(/C=C/c1ccc2c(c1)OCO2)NCCCN1CCOCC1	none
Cc1ccc(C(=O)CSc2nc3ccccc3c(=O)[nH]2)cc1C	none
CCCCc1ccc(NC(=O)C2CCCO2)cc1 (stereo unspecified)	Shiga toxin inh 71.8, CHX counter 54.6
COc1ccc(C(C[N+](=O)[O-])c2c(C)[nH]n(-c3ccccc3)c2=O)cc1 (stereo unspecified)	Sm TGR inh 17.8µM, FBPA Giardia inh inconclusive
O=C(CSc1ccc(-c2ccc(F)cc2)nn1)NC1CCCCC1	none
CCN(CC)c1ccc(/C=C(\C#N)C(=O)NCc2ccccc2)cc1	none
Cc1cc(S(=O)(=O)N2CCCC2)ccc1OCC(=O)NCc1ccco1	Sm TGR inh 39.8µM

Screening results deposited in PubChem by National Center for Advancing Translational Sciences (NCATS).
